# PubChem BioAssay (NCATS)
# Several values for one entry are separate records, joined by “and”; a condition that tells them apart may be missing. Equal entries are not always repeated. Records with an inconclusive call do not appear. Values without a mark were called inactive. Activity calls are given as the source filed them. The call rests on the fitted dose curve; in most records, active means well fitted cell-killing curve with a large enough effect; inconclusive means small, poorly fitted or top-dose-only effect, or effect the other way; inactive means no such curve, though single readings can be large or run the other way.
# Assay: Viability qHTS for spleen associated tyrosine kinase inhibitor (SYKi) drug resistant MV4-11 cells (AID 1963824); further: nearly all actives have a fitted effect of over 35% in size
# Details: SYKi-resistant MV4-11 viability, CellTiter-Glo, 72 h; series mostly up to 45 µM; viability, % of control: at the top concentration
# How it was run: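 SYK-inhibitor-resistant MV4-11 AML cells were seeded at 500 per well onto compound and cultured 72 hours (37 °C, 5% CO2). CellTiter-Glo was then added, and after 10 min at room temperature, luminescence gave viability.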
# Potency means the concentration at half of the fitted maximal effect.
SMILES,Potency,"viability, % of control"
Cc1[nH]nc2ncc(C(=O)N3CCC[C@H]3c3ccc(Cl)cc3)cc12,2950 nM (active),
Cn1c(NC[C@@H](N)Cc2ccccc2)nc(-c2ccncc2)c(-c2ccc3ccccc3c2)c1=O,6610 nM (active),
O=C(c1ccccc1)c1ccccc1,,89.3%
Cc1[nH]c(/C=C2\C(=O)Nc3ccc(S(=O)(=O)N(C)c4cccc(Cl)c4)cc32)c(C)c1C(=O)N1CCN(C)CC1,1.46 µM (active) and 2.09 µM (active),
CN1[C@@H]2CC[C@H]1CC(NC(=O)n1c(=O)[nH]c3ccccc31)C2 (stereo not given in full),,98.7%
COc1ccc(S(=O)(=O)N(C(C)=O)c2ccccc2/C=C/c2cc[n+]([O-])cc2)cc1,833 nM (active),
COc1cc(-c2ccc(=O)[nH]n2)ccc1OC(F)F,,108%
O=C(O)/C=C(\CC(=O)O)C(=O)O,,83.9%
C[C@]12CC[C@@H]3c4ccc(O)cc4CC[C@H]3[C@@H]1CC[C@@H]2OC(=O)CCC1CCCC1,,8.36%
CC(C)c1cc(CNc2nc(Nc3cc(C4CC4)[nH]n3)cc(N3CCN(C)CC3)n2)on1,23.1 nM (active),
O=C1OC(COc2ccccc2[N+](=O)[O-])CC1Cc1ccccc1 (stereo not given),13200 nM (active),
FC(F)(F)c1ccc(CNc2ccc(Cc3c[nH]c4ncccc34)cn2)cc1,206 nM (active) and 291 nM (active),
C/C=C/C/C=C/CCC(=O)[C@H]1O[C@H]1C(N)=O,6610 nM (active),
CC(C)(O)c1ccccc1CC[C@@H](SCC1(CC(=O)O)CC1)c1cccc(/C=C/c2ccc3ccc(Cl)cc3n2)c1,,71%
C[N+]1(C)CCC(=C(c2ccccc2)c2ccccc2)CC1,,72.2%
CCN1C(=O)CNc2ncc(-c3ccc(-c4ncn[nH]4)nc3C)nc21,742 nM (active),
CCN(CC)CCCC(C)Nc1c2ccc(Cl)cc2nc2ccc(OC)cc12 (stereo not given),2.09 µM (active) and 3.99 µM (active),
C#Cc1ccc(-c2ccccc2F)cc1,,80.4%
Cn1cc(-c2cc(Oc3cc(F)c(NC(=O)C4(C(=O)Nc5ccccc5)CC4)cc3F)ccn2)cn1,461 nM (active),
CCn1c(=O)c(-c2ccc(Cl)cc2Cl)cc2cnc(Nc3ccc(N4CCNCC4)c(F)c3)nc21,231 nM (active) and 186 nM (active),

SMILES,Potency,"viability, % of control"
CN1[C@@H]2CCC[C@H]1CC(NC(=O)c1nn(C)c3ccccc13)C2 (stereo not given in full),,91.5%
CNC(=O)[C@H](Cc1c[nH]c2ccccc12)NC(=O)[C@@H](CC(=O)NO)CC(C)C,10500 nM (active),
C[C@]12C=CC(=O)C=C1[C@@H](F)C[C@@H]1[C@@H]2[C@@H](O)C[C@@]2(C)[C@H]1CC[C@]2(O)C(=O)CO,,79.9%
Cc1ccc(S(=O)(=O)Cc2nc(-c3ccc(C(=O)NCc4cccnc4)cc3)oc2C)cc1,10.5 nM (active),
COc1c2occc2c(OC)c2c(=O)cc(C)oc12,,88.7%
O=C(O)Cc1cccc(-c2cc(CCCCCCc3ccc(O[C@H]4O[C@H](CO)[C@@H](O)[C@H](O)[C@@H]4O)c(-c4cccc(CC(=O)O)c4)c3)ccc2O[C@H]2O[C@H](CO)[C@@H](O)[C@H](O)[C@@H]2O)c1,,113% [at 0.588 µM]
Nc1ncnc2c1ncn2[C@@H]1O[C@H](CO)C[C@H]1O,,94.2%
COCc1c(-c2ccc(NC(=O)Nc3cc(C(F)(F)F)ccc3F)c(F)c2)c2c(N)ncnn2c1CN1CCOCC1,16.4 nM (active),
CCCCNc1ncc2c(-c3ccc(CN4CCN(C)CC4)cc3)cn(C3CCC(O)CC3)c2n1 (stereo not given),11.6 nM (active) and 20.9 nM (active),
CCN1CCN(Cc2ccc(Nc3ncc(F)c(-c4cc(F)c5nc(C)n(C(C)C)c5c4)n3)nc2)CC1,366 nM (active) and 417 nM (active),
CN1C(CCl)Nc2cc(Cl)c(S(N)(=O)=O)cc2S1(=O)=O (stereo not given),,80.8%
COc1cccc(Nc2ncnn3ccc(CN4CC[C@@H](N)[C@H](O)C4)c23)c1,184 nM (active),
C=CC(=O)Nc1cc(Nc2nccc(-c3cn(C)c4ccccc34)n2)c(OC)cc1N(C)CCN(C)C,934 nM (active),
C=C1C(=O)O[C@H]2C[C@H](C)C(/C=C/C(C)=O)=CC[C@H]12,934 nM (active),
CC(C(=O)O)c1ccc(C(=O)c2ccccc2)s1 (stereo not given),,85.8%
O=C(Nc1ccc2[nH]nc(-c3ccncc3)c2c1)[C@@H]1CCN(CC(=O)N2CCN(c3ccc(-c4ncccn4)cc3)CC2)C1,23.1 nM (active) and 468 nM (active),
C=CCNc1c(O)cc2c(O)c1C[C@@H](C)C[C@H](OC)[C@H](O)[C@@H](C)/C=C(/C)[C@H](OC(N)=O)[C@@H](OC)/C=C\C=C(\C)C(=O)N2,417 nM (active),
Oc1cc(O)c2c(c1)O[C@H](c1ccc(O)c(O)c1)[C@H](O)C2,,81.4%
NCCCC[C@H](N[C@@H](CCc1ccccc1)C(=O)O)C(=O)N1CCC[C@H]1C(=O)O,,88.3%
CCCC(=O)Nc1ccc(OCC(O)CNC(C)C)c(C(C)=O)c1 (stereo not given),,101%
